In all, about 3,600 compounds went through this assay and about 900 (25%) were called active. The rule behind the calls is not given here. These entries were drawn from the full list. Where a call stands in place of a potency, no number is given. Potency and affinity values are given separately.

This experiment concerns the target Protein Tat (Human immunodeficiency virus type 1 group M subtype B (isolate HXB2)) (UniProt P04608). Description: HIV-1 Tat–TAR interaction blockers – biochemical, fluorescence polarization, FAM-labeled TAR RNA, counter-screen for Vif-APOBEC3G degradation inhibitor project, dose response (AID 1117361). The following applies: Tat-TAR RNA binding; series mostly up to 100 µM. (Polarisation of emitted light reports the rotation of a fluorescent probe.)
In the case of `CCOc1ccccc1C(=S)NC1CCCCC1`, the molecule was called inactive.

On to `CCOC(=O)C(NC(=O)NC1CCCCC1)(c1ccccc1)C(F)(F)F` (stereo not given), for which the result was inactive.

With `COc1cc(CN2CCNC(=O)C2CC(=O)N(Cc2nccn2C)C(C)C)cc(OC)c1` (stereo not given), the outcome was inactive.

On to `CCOCC(=O)Nc1nc2ccc(OC)cc2s1`, for which the outcome was inactive.

On to `CC(NC(=O)c1cccs1)C(c1cccs1)N1CCN(Cc2ccccc2)CC1` (stereo not given), for which the result was inactive.

Take `COCCCN1C(=O)C(O)=C(C(C)=O)C1c1ccccn1` (stereo not given): the call was inactive.

For the molecule `CCOc1ccc(OCC)c(S(=O)(=O)NCc2ccc3c(c2)OCO3)c1`, the call was inactive.

On to `COC(=O)CC(NS(=O)(=O)c1cccs1)c1cccc2ccccc12` (stereo not given), for which the molecule was called inactive.

Turning to `Cc1ccc(SCCNC(=O)c2cccc([N+](=O)[O-])c2C)cc1`, the molecule was called inactive.

As for `CCOC(=O)Cn1c(=O)oc2cc(S(=O)(=O)Nc3c(C)cc(C)cc3C)ccc21`, the molecule was classed as inactive.

Regarding `CCOc1ccc(Br)cc1/C=N/O`, the outcome was inactive.

As for `O=C(CN1C(=O)c2ccccc2C1=O)NCC(=O)OCC(=O)c1cccc([N+](=O)[O-])c1`, the molecule was classed as inactive.

Regarding `O=C1CN(C(=O)COC(=O)C23CC4CC(CC(O)(C4)C2)C3)c2ccccc2N1`, the call was inactive.

`COc1ccc(NC(=O)CCc2nc(-c3ccccc3F)no2)cc1`: the outcome was inactive.

Turning to `O=C(NCCCN1CCOCC1)c1ccc(Br)s1`, the molecule was called inactive.

Regarding `CC1CCN(C(=O)CCc2nc3cc(S(=O)(=O)N(C)C)ccc3n2C)CC1`, the result was inactive.

For the molecule `CCC(CC)NC(=O)Nc1ccc(F)cc1F`, the outcome was inactive.

`CCC(CC)c1nc2cc(OC)c(OC)cc2c(=O)o1`: the molecule was called inactive.

Turning to `CCOC(=O)C1CCCC12Nc1cccc3cccc(c13)N2` (stereo not given), the outcome was inactive.

Take `Oc1ccc(C2Nc3cccc4cccc(c34)N2)c(O)c1`: the result was inactive.

Consider `CCCCc1nc2sc3c(=O)[nH]cnc3c2c2c1CCCC2`, for which the call was inactive.

As to `CC(C)(C)C(=O)OCc1nc(-c2ccc(O)c(O)c2)cs1`, the result was inactive.

As for `Cc1cccnc1Nc1nc(-c2ccc(O)c(O)c2)cs1`, the molecule was called inactive.

As for `CCc1nnc(NC(=O)c2ccc(S(=O)(=O)N(CC(C)C)CC(C)C)cc2)o1`, the outcome was inactive.

As to `CCCNC(=O)c1ccc(-c2nc3ccccc3s2)s1`, the outcome was inactive.

As for `Cc1nnc(SCCCn2c(N3CCN(c4ccccc4)CC3)nc3c2c(=O)[nH]c(=O)n3C)s1`, the molecule was classed as inactive.

`NCCCSC1=NCCCN1`: the molecule was called inactive.

In the case of `COc1ccccc1NC(=O)C1=C(C)Nc2nnnn2C1c1ccccn1` (stereo not given), the outcome was inactive.

In the case of `CCCCCOC(=O)C1=C(C)Nc2nnnn2C1c1ccccc1Cl` (stereo not given), the call was inactive.

As to `COc1cccc(N2C(=O)C3ON(c4ccccc4)C(c4cccs4)C3C2=O)c1` (stereo not given), the molecule was classed as inactive.

For the molecule `COc1ccc(N2CCN(CC(=O)c3c(C)n(C)c4ccc(OC)cc34)CC2)cc1`, the outcome was inactive.

Regarding `CN1CCN(CCCNC(=O)C2CC(=O)N(C3CCCCC3)C2)CC1` (stereo not given), the molecule was classed as inactive.

Turning to `C=CCn1c(C)cc(C(=O)COC(=O)C2CC(=O)N(Cc3ccccc3)C2)c1C` (stereo not given), the outcome was inactive.

For the molecule `CC1C/C(=N/N2C(=O)CSC2=S)CC(C)(C)C1` (stereo not given), the call was inactive.

For the molecule `COCCNc1nc2c(c(=O)n(C)c(=O)n2C)n1Cc1cccc(C)c1`, the molecule was called inactive.

Take `CCOc1cc(C(=O)Nc2cc(C)ccn2)cc(OCC)c1OCC`: the result was inactive.

With `COc1ccc(S(=O)(=O)n2nc(OC(=O)c3ccc(C)cc3)cc2N)cc1`, the molecule was classed as inactive.

With `Nc1ccc(N=Nc2ccc(O)cc2)c(N)n1`, the molecule was classed as inactive.

On to `COCCn1c(SCC(=O)N2CCC(C)CC2)nc2c([nH]c3ccccc32)c1=O`, for which the molecule was called inactive.

In the case of `Cn1nc(C(F)(F)F)c2cc(C(=O)NC3CC3)sc21`, the molecule was classed as inactive.

Take `O=[N+]([O-])c1ccc(CNc2ccc(F)cc2)s1`: the molecule was called inactive.

As for `COc1cccc(CN2CCSCC2)c1`, the outcome was inactive.

As to `CCOc1ccc(N(CC(=O)Nc2cccc(OC)c2)S(=O)(=O)c2c(C)noc2C)cc1`, the molecule was classed as inactive.

Consider `CCN1CCN(S(=O)(=O)c2cccs2)CC1`, for which the call was inactive.

As for `O=[N+]([O-])c1ccc(O)c2ncccc12`, the result was inactive.

As to `O=c1c2ccccc2c(-c2ccccc2)nn1-c1cc(Cl)ccc1[N+](=O)[O-]`, the call was inactive.

`Cc1ccccc1CS(=O)(=O)Cc1ccc(C(=O)N2CCOCC2)o1`: the outcome was inactive.

Regarding `O=C(COC(=O)Cc1cccc(C(F)(F)F)c1)NCC1CCCO1` (stereo not given), the outcome was inactive.

With `COc1ccc(CC(=O)Nc2ccc(-c3csc(C)n3)cc2)cc1`, the result was inactive.

`O=C(O)/C=C/c1ccc(S(=O)(=O)N2CCN(CCN3C(=O)C4C5C=CC(C5)C4C3=O)CC2)cc1` (stereo not given): the molecule was classed as inactive.

`COc1ccc(-n2c(SCC(=O)NNC(=O)c3ccccc3C)nnc2-c2ccncc2)cc1`: the result was inactive.

As to `CC(C)(C)c1cc(N/C=C\c2nnnn2-c2ccc(Br)cc2)no1`, the call was inactive.

With `O=C(Nc1ccc2c(c1)oc1ccccc12)c1cccnc1`, the result was inactive.

For `COc1ccc(/C=N/NC(=O)Cn2cnc3c2c(=O)n(C)c(=O)n3C)c(OC)c1OC`, the outcome was inactive.

As to `CC(/C=C/c1ccco1)=N\NC(=O)c1cccnc1`, the call was inactive.

On to `CCCCn1cnc2c1c(=O)n(C)c(=O)n2C`, for which the molecule was called inactive.

Regarding `O=C(c1cc(COc2ccc(F)cc2F)on1)N1CCN(C2CCCC2)C(=O)C1`, the molecule was called inactive.

`CC(C)CCn1cnc2c([nH]c3cccc(Cl)c32)c1=O`: the outcome was inactive.

For the molecule `CCCS(=O)(=O)N1CCC(C(=O)NCCCN(CC)c2cccc(C)c2)CC1`, the call was inactive.

In the case of `CCc1nnc(NC(=O)C(NS(=O)(=O)c2ccc3c(c2)OCCO3)C(C)C)s1` (stereo not given), the molecule was classed as inactive.

Turning to `Nc1nc(SCc2nc(-c3ccccc3)no2)[nH]c(=O)c1-c1ccccc1`, the molecule was called inactive.

Regarding `Cc1ccc(-c2nnn(CC(=O)N(c3ccc(F)cc3)C(C(=O)NC3CCCC3)c3ccco3)n2)o1` (stereo not given), the result was inactive.

As for `O=C(CC(=O)NN=Cc1ccc2c(c1)CCC2)NN=Cc1ccc2c(c1)CCC2`, the result was inactive.

Take `O=S(=O)(c1ccc(NC(=S)N/N=C/c2ccc(O)c(O)c2)cc1)N1CCOCC1`: the molecule was classed as inactive.

Turning to `Cc1[nH]c2ccccc2c1C(=O)CN1CCC(C(N)=O)(N2CCCCC2)CC1`, the molecule was classed as inactive.

As for `C[C@H](NC(=O)c1ccco1)C(=O)Nc1cccc([N+](=O)[O-])c1`, the outcome was inactive.

For the molecule `CCNS(=O)(=O)c1ccc(NS(=O)(=O)c2cc(C)ccc2C)cc1`, the molecule was classed as inactive.

On to `N/C(=N\OC(=O)COc1ccc2ccccc2c1)c1ccccn1`, for which the outcome was inactive.

Regarding `Cc1ccc(-c2nn3c(C)nnc3s2)cc1NC(=O)CSc1ccc(Cl)cc1`, the molecule was classed as inactive.

As to `COc1ccc(C)cc1-n1c(SCC(=O)Nc2cc(C)on2)nc2sc(C)c(C)c2c1=O`, the molecule was called inactive.

For the origin of these results see PubChem BioAssay AID1117361 (Southern Research Institute, 2015).
